Laboratory results: PubChem BioAssay (EPA / NIEHS)
Active and inactive are the calls of the source. Rule for the calls, unless noted: active = hit-call score of the fitted dose curve at least 0.9, where 1 is the maximum; inactive = score below 0.9.

Molecular target: Peroxisome proliferator-activated receptor gamma (Homo sapiens) (UniProt P37231)
Assay: OT_PPARg_PPARgSRC1_1440: Odyssey Thera (OT) 24-hour Protein-Complementation Assay for Peroxisome Proliferator-activated Receptor Gamma/ SRC-1 Co-activator (AID 2283388; active = hit-call score of the fitted dose curve at least 0.9, where 1 is the maximum)
Settings: not given
Procedure, shortened: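 HEK293T transiently transfected with PPARg/SRC-1 split-Venus YFP fusions 48 h before dosing, then treated 24 h at 37C. Fixed cells imaged; nuclear/cytoplasmic 488 nm fluorescence ratio, gain of signal versus DMSO.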

Sequence of Peroxisome proliferator-activated receptor gamma (Homo sapiens) (P37231 whole entry, looked up): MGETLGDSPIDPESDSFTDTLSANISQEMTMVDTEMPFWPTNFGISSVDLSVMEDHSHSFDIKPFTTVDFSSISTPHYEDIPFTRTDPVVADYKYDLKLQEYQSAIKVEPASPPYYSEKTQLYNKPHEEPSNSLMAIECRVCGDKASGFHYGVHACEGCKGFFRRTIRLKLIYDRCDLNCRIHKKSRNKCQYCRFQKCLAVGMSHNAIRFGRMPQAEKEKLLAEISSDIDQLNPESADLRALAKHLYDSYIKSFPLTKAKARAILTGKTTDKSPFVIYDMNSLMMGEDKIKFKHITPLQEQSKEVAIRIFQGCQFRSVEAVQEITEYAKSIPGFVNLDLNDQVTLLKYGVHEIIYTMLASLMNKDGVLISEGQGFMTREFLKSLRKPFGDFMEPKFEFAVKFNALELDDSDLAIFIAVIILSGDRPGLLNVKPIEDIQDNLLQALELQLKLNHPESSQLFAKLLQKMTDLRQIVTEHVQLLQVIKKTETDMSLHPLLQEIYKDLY

Row | SMILES | outcome
1 | C=CC1(C)OC(=O)N(c2cc(Cl)cc(Cl)c2)C1=O (configuration not stated) | inactive
2 | Cc1c(F)c(F)c(COC(=O)C2C(/C=C(\Cl)C(F)(F)F)C2(C)C)c(F)c1F (configuration not stated) | inactive
3 | COP(=S)(OC)Oc1nc(Cl)c(Cl)cc1Cl | inactive

Read-out: not listed separately
Assay: CEETOX_H295R_11DCORT: CeeTox H295R High-throughput Steroidogenesis Assay for 11-Deoxycortisol (11DCORT) (AID 2283432);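 for AC50: human adrenal H295R cells prestimulated with 10 µM forskolin for 48 h; 11-deoxycortisol secreted into the medium measured by LC-MS/MS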
Settings: actives raise or lower the signal
Procedure, shortened: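 H295R cells prestimulated 48 h with 10 uM forskolin, then exposed 48 h to chemical in 0.1% DMSO. 11-Deoxycortisol in medium quantified by HPLC-MS/MS after MTBE extraction; bidirectional fit versus DMSO. MTT viability read in same wells.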

Row | SMILES | outcome | AC50
4 | CCOC(=O)CC(SP(=S)(OC)OC)C(=O)OCC (configuration not stated) | inactive | –
5 | C=CCC1=C(C)C(OC(=O)C2C(C=C(C)C)C2(C)C)CC1=O (configuration not stated) | inactive | –
6 | CC(C)Oc1cc(-n2nc(C(C)(C)C)oc2=O)c(Cl)cc1Cl | inactive | –
7 | N#CC(CCc1ccc(Cl)cc1)(Cn1cncn1)c1ccccc1 (configuration not stated) | inactive | –
8 | COc1nc(NC(C)C)nc(NC(C)C)n1 | inactive | –
9 | CNC(=S)S | inactive | –
10 | CCNc1nc(Cl)nc(NCC)n1 | inactive | –
11 | CON(C)C(=O)Nc1ccc(Cl)c(Cl)c1 | inactive | –
12 | CCOc1cc(Oc2ccc(C(F)(F)F)cc2Cl)ccc1[N+](=O)[O-] | inactive | –
13 | CC1=C(C(=O)Nc2ccccc2)SCCO1 | inactive | –
14 | CC1COC(Cn2cncn2)(c2ccc(Oc3ccc(Cl)cc3)cc2Cl)O1 (configuration not stated) | inactive | –
15 | CCON=C(CC)C1=C(O)CC(c2c(C)cc(C)cc2C)CC1=O (configuration not stated) | inactive | –
16 | Cc1cc(Cl)ccc1OCC(=O)O | inactive | –
17 | CCCCNC(=O)n1c(NC(=O)OC)nc2ccccc21 | inactive | –
18 | CCCC1COC(Cn2cncn2)(c2ccc(Cl)cc2Cl)O1 (configuration not stated) | inactive | –
19 | CCNc1nc(Cl)nc(NC(C)C)n1 | inactive | –
20 | CCOC(=O)C(Cl)Cc1cc(-n2nc(C)n(C(F)F)c2=O)c(F)cc1Cl (configuration not stated) | inactive | –
21 | C=CC1(C)OC(=O)N(c2cc(Cl)cc(Cl)c2)C1=O (configuration not stated) | – | 25.6 µM (active)
22 | Cc1c(F)c(F)c(COC(=O)C2C(/C=C(\Cl)C(F)(F)F)C2(C)C)c(F)c1F (configuration not stated) | inactive | –

Read-out: not listed separately
Assay: CEETOX_H295R_OHPREG: CeeTox H295R High-throughput Steroidogenesis Assay for OH-Pregnenolone (OHPREG) (AID 2283434)
Settings: actives raise or lower the signal
Procedure, shortened: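 H295R, 10 uM forskolin pre-stim 48 h; test chemical 48 h, 0.1% DMSO final. MTBE extraction, reverse-phase C18 HPLC-ESI+ MS/MS of medium. Gain/loss vs DMSO; viability by MTT in same wells.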

Row | SMILES | outcome | AC50
23 | CCOC(=O)CC(SP(=S)(OC)OC)C(=O)OCC (configuration not stated) | inactive | –
24 | C=CCC1=C(C)C(OC(=O)C2C(C=C(C)C)C2(C)C)CC1=O (configuration not stated) | inactive | –
25 | CC(C)Oc1cc(-n2nc(C(C)(C)C)oc2=O)c(Cl)cc1Cl | – | 0.951 µM (active)
26 | Oc1ccccc1-c1ccccc1 | inactive | –
27 | N#CC(CCc1ccc(Cl)cc1)(Cn1cncn1)c1ccccc1 (configuration not stated) | inactive | –
28 | COc1nc(NC(C)C)nc(NC(C)C)n1 | inactive | –
29 | CNC(=S)S | inactive | –
30 | CCNc1nc(Cl)nc(NCC)n1 | inactive | –
31 | CON(C)C(=O)Nc1ccc(Cl)c(Cl)c1 | inactive | –
32 | CCOc1cc(Oc2ccc(C(F)(F)F)cc2Cl)ccc1[N+](=O)[O-] | inactive | –
33 | CC1=C(C(=O)Nc2ccccc2)SCCO1 | inactive | –
34 | CC1COC(Cn2cncn2)(c2ccc(Oc3ccc(Cl)cc3)cc2Cl)O1 (configuration not stated) | inactive | –
35 | CCON=C(CC)C1=C(O)CC(c2c(C)cc(C)cc2C)CC1=O (configuration not stated) | inactive | –
36 | Cc1cc(Cl)ccc1OCC(=O)O | inactive | –
37 | CCCCNC(=O)n1c(NC(=O)OC)nc2ccccc21 | inactive | –
38 | CCCC1COC(Cn2cncn2)(c2ccc(Cl)cc2Cl)O1 (configuration not stated) | inactive | –
39 | CCNc1nc(Cl)nc(NC(C)C)n1 | inactive | –
40 | CCOC(=O)C(Cl)Cc1cc(-n2nc(C)n(C(F)F)c2=O)c(F)cc1Cl (configuration not stated) | inactive | –
41 | C=CC1(C)OC(=O)N(c2cc(Cl)cc(Cl)c2)C1=O (configuration not stated) | inactive | –
42 | Cc1c(F)c(F)c(COC(=O)C2C(/C=C(\Cl)C(F)(F)F)C2(C)C)c(F)c1F (configuration not stated) | inactive | –
